Among the test systems are SK-MEL-2 melanoma; EKVX NSCLC; SN12C renal; UO-31 renal; ACHN renal; CAKI-1 renal; A498 renal; CCRF-CEM leukemia; MOLT-4 leukemia; SR leukemia; RPMI-8226 leukemia; OVCAR-8 ovarian; OVCAR-5 ovarian; OVCAR-4 ovarian; SK-OV-3 ovarian; IGROV1 ovarian; OVCAR-3 ovarian; HS 578T breast; NCI/ADR-RES ovarian; TK-10 renal.
Common to all, as to assay: NCI-60 one-dose screen, 48 h (100 = growth as untreated, 0 = no growth, -100 = all killed)
What all share (conditions): 10 µM unless noted

Molecules are shown by their SMILES. This is part of a sample that, as a whole, favours compounds with a hit. Of some 83,000 tested, about 20% had one in any assay.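 Assay: single dose, 48 h. Readout: percent growth (0 = no net growth; negative = cell death). Active: <10.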 Unmarked numbers belong to inactive results. The source made the active and inactive calls.

Turning to `CC(=O)O[C@H]1C[C@@]2(C)[C@@H](C[C@@H](O)[C@H]3[C@@]4(C)CC[C@H](N5CCCC5)[C@@H](C)[C@@H]4CC[C@@]32C)/C1=C(\CCC=C(C)C)C(=O)O`, the growth was 100% in the experiment on SK-MEL-2 melanoma; 94% in the experiment on EKVX NSCLC; 98.4% in the experiment on SN12C renal; 81.2% in the experiment with UO-31 renal; 102% in the experiment with ACHN renal; 91.6% in the experiment on CAKI-1 renal. For the same compound, the growth was 104% in the experiment on A498 renal; 42.8% in the experiment on CCRF-CEM leukemia; -57.9% (active) with MOLT-4 leukemia; 24% in the experiment on SR leukemia; 88.1% in the experiment on RPMI-8226 leukemia; 102% with OVCAR-8 ovarian. For the same compound, the growth in the experiment with OVCAR-5 ovarian was 102%; with OVCAR-4 ovarian it was 101%; in the experiment with SK-OV-3 ovarian it was 100%; with IGROV1 ovarian it was 105%; in the experiment with OVCAR-3 ovarian, 101%; in the experiment with HS 578T breast it was 95.3%. Moreover, the growth in the experiment on NCI/ADR-RES ovarian was 95.1%.

For the compound `CC(C)(C)CC(C)(C)Nc1c(-c2c(O)c3ccccc3oc2=O)nc2sccn12`, the growth in the experiment with SK-MEL-2 melanoma is 96.8%; with EKVX NSCLC, 105%; in the experiment on SN12C renal, 93.5%; in the experiment on UO-31 renal, 83.6%; in the experiment on ACHN renal, 99.8%; with CAKI-1 renal, 92.8%. In addition, the growth with A498 renal is 118%; in the experiment with CCRF-CEM leukemia, 92.2%; in the experiment with MOLT-4 leukemia, 101%; with SR leukemia, 111%; in the experiment on RPMI-8226 leukemia it was 97.7%; in the experiment on OVCAR-8 ovarian, 91%. The growth in the experiment with OVCAR-5 ovarian was 97.5%; in the experiment on OVCAR-4 ovarian, 111%; with SK-OV-3 ovarian it was 87.2%; in the experiment with IGROV1 ovarian it was 93.2%; in the experiment on OVCAR-3 ovarian, 109%; with HS 578T breast it was 96.3%. Moreover, the growth in the experiment with NCI/ADR-RES ovarian is 98.3%.

With `O=C(c1ccccc1)[C@@H](c1ccccc1)[C@]1(O)C(=O)Nc2ccccc21`, the growth in the experiment with SK-MEL-2 melanoma was 96.9%; with EKVX NSCLC, 105%; with SN12C renal, 82.3%; with UO-31 renal, 76.1%; in the experiment on ACHN renal, 90.1%; with CAKI-1 renal, 84.6%. For the same compound, the growth was 100% in the experiment with A498 renal; 100% in the experiment with CCRF-CEM leukemia; 102% in the experiment with MOLT-4 leukemia; 102% in the experiment on SR leukemia; 100% with RPMI-8226 leukemia; 92.6% in the experiment with OVCAR-8 ovarian. In addition, the growth in the experiment on OVCAR-5 ovarian is 82.1%; with OVCAR-4 ovarian, 98.7%; in the experiment on SK-OV-3 ovarian it was 84%; in the experiment with IGROV1 ovarian it was 98.4%; in the experiment on OVCAR-3 ovarian it was 94.2%; with HS 578T breast it was 93.3%.

On to `CNC(=O)c1cc(Oc2ccc3nc(NC(=O)c4cc(C(F)(F)F)cc(C(F)(F)F)c4)sc3c2)ccn1`, for which the growth with SK-MEL-2 melanoma was -18.5% (active); with EKVX NSCLC, 23.3%; with SN12C renal, 10.5%; in the experiment with UO-31 renal, 6.1% (active); in the experiment with TK-10 renal, 16.6%; in the experiment on ACHN renal, 14.9%. For the same compound, the growth in the experiment on CAKI-1 renal is 11%; in the experiment with CCRF-CEM leukemia, 16.8%; in the experiment on MOLT-4 leukemia, 8.03% (active); in the experiment on SR leukemia, 12.5%; with RPMI-8226 leukemia, 9.36% (active); in the experiment on OVCAR-8 ovarian it was 20.8%. Also, the growth is 51.6% with OVCAR-5 ovarian; 15.8% with OVCAR-4 ovarian; -2.45% (active) in the experiment on SK-OV-3 ovarian; 30.9% with IGROV1 ovarian; 12% with OVCAR-3 ovarian; 32.1% in the experiment on HS 578T breast. Also, the growth in the experiment with NCI/ADR-RES ovarian is 12.9%.

Regarding `NCCNc1ccc([N+](=O)[O-])cc1`, the growth in the experiment with SK-MEL-2 melanoma was 97.2%; in the experiment with EKVX NSCLC it was 137%; in the experiment on SN12C renal it was 103%; in the experiment with UO-31 renal it was 87.1%; in the experiment with ACHN renal, 108%; in the experiment with CAKI-1 renal, 113%. In addition, the growth is 106% in the experiment with A498 renal; 94.5% in the experiment on CCRF-CEM leukemia; 96.2% with MOLT-4 leukemia; 100% with SR leukemia; 93% in the experiment with RPMI-8226 leukemia; 113% in the experiment with OVCAR-8 ovarian. The growth with OVCAR-5 ovarian is 115%; with OVCAR-4 ovarian, 112%; in the experiment with SK-OV-3 ovarian, 109%; with IGROV1 ovarian, 111%; in the experiment on OVCAR-3 ovarian, 134%; in the experiment on HS 578T breast, 106%. Also, the growth with NCI/ADR-RES ovarian is 116%.

Regarding `C=CCNc1nc(O)c(/C=C2\C=Nc3ncccc32)s1`, the growth is -8.35% (active) in the experiment on SK-MEL-2 melanoma; 30.5% with EKVX NSCLC; 24% in the experiment on SN12C renal; 3.09% (active) with UO-31 renal; 1.67% (active) in the experiment on TK-10 renal; -1.22% (active) with ACHN renal. For the same compound, the growth with CAKI-1 renal was 30.2%; in the experiment on CCRF-CEM leukemia it was 7.13% (active); in the experiment with MOLT-4 leukemia, 5.78% (active); with SR leukemia, -9.51% (active); in the experiment with RPMI-8226 leukemia, 42.7%; in the experiment with OVCAR-8 ovarian, 10.7%. In addition, the growth with OVCAR-5 ovarian was 5.27% (active); in the experiment on OVCAR-4 ovarian, 34.7%; with IGROV1 ovarian it was 17%; in the experiment on OVCAR-3 ovarian, -7.02% (active); with HS 578T breast, -15% (active); with NCI/ADR-RES ovarian it was 42.1%.

As for `O=C1CCC(C(=O)N/N=C/c2ccc([N+](=O)[O-])cc2)N1` (stereo not given), the growth is 102% in the experiment with SK-MEL-2 melanoma; 102% with EKVX NSCLC; 103% with SN12C renal; 83.4% with UO-31 renal; 101% with ACHN renal; 93% with CAKI-1 renal. In addition, the growth with A498 renal is 106%; in the experiment with CCRF-CEM leukemia it was 97%; in the experiment on MOLT-4 leukemia it was 102%; in the experiment on SR leukemia it was 113%; with RPMI-8226 leukemia, 100%; in the experiment on OVCAR-8 ovarian it was 101%. Moreover, the growth in the experiment with OVCAR-5 ovarian was 105%; in the experiment with OVCAR-4 ovarian, 104%; in the experiment with SK-OV-3 ovarian it was 105%; in the experiment on IGROV1 ovarian, 100%; with OVCAR-3 ovarian it was 105%; in the experiment on HS 578T breast, 98.8%. Besides, in the experiment on NCI/ADR-RES ovarian, the growth was 103%.

For the compound `CCOC(=O)c1ccc2c(c1)c1c(C)c3cnccc3c(C)c1n2C`, the growth is -89% (active) in the experiment with SK-MEL-2 melanoma; -13.4% (active) in the experiment with EKVX NSCLC; -58.2% (active) in the experiment on SN12C renal; -53.6% (active) in the experiment on UO-31 renal; -95% (active) with ACHN renal; -25% (active) in the experiment on CAKI-1 renal. The growth was -78.7% (active) with A498 renal; -2.56% (active) in the experiment with CCRF-CEM leukemia; 2.2% (active) in the experiment on MOLT-4 leukemia; 14.9% in the experiment on SR leukemia; -29.7% (active) with RPMI-8226 leukemia; -21.5% (active) with OVCAR-8 ovarian. The growth with OVCAR-5 ovarian was -46.7% (active); with OVCAR-4 ovarian, -14.8% (active); in the experiment with SK-OV-3 ovarian it was -21.4% (active); in the experiment with IGROV1 ovarian, -62.7% (active); in the experiment with OVCAR-3 ovarian it was -47.5% (active); with HS 578T breast, -27.6% (active). Further, in the experiment on NCI/ADR-RES ovarian, the growth is -33.1% (active).

The record behind these values is PubChem BioAssay (NCI).
